Results taken from PubChem BioAssay AID425 (Sanford-Burnham Center for Chemical Genomics, 2006).
Where “and” joins values, the source holds several entries; their conditions need not be identical. Identical values can stand only once. Screen size: about 110,000 compounds; about 190 (0.17%) were called active. Rule as the data show it: active = inhibition above about 50%; inactive = the rest. This excerpt belongs to a sample that is enriched for actives. Potency and affinity values are given separately. The source holds several records for some structures; these can differ, active in one and inactive in another.

Biological target: Dual specificity protein phosphatase 6 (Rattus norvegicus) (UniProt Q64346)
Test: inhibition of rat DUSP6 enzyme activity – biochemical, in vitro, primary screen (AID 425);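 also: plate controls were vehicle for no effect and reference inhibitor for full effect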
Settings: recombinant MKP-3 phosphatase activity, fluorescence; at 20 µM; stronger effect = higher value

Sequence of Dual specificity protein phosphatase 6 (Rattus norvegicus) (Q64346 whole entry, looked up): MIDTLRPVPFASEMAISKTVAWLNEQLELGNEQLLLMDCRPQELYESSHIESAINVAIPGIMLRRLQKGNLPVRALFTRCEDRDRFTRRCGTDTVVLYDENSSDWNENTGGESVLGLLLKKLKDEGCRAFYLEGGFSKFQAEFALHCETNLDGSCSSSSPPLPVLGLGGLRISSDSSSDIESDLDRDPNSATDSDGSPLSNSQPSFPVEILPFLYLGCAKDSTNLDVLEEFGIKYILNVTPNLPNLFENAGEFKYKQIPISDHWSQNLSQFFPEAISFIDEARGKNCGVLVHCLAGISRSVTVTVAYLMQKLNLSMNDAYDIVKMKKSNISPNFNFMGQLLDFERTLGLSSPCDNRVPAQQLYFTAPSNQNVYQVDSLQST

| Compound | inhibition |
| --- | --- |
| C/C(=N\NS(=O)(=O)c1ccc(C)cc1)C(C)(C)CC(=O)O | 0.4% (inactive) |
| CSCCNS(=O)(=O)c1ccc(NC(C)=O)cc1 | 1.1% (inactive) |
| Cc1ccc2c(c1)C1C=CCC1C(C(=O)O)N2 (stereo unspecified) | 40.3% (inactive) |
| c1ccc(-c2nc(C3COc4ccccc4O3)cs2)cc1 (stereo unspecified) | -4.2% (inactive) |
| CC1(C(=O)O)CCC(C(=O)N2CCOCC2)C1(C)C (stereo unspecified) | -3.7% (inactive) |
| Cc1ccc(C)n1-c1ccc(SCC(=O)O)cc1 | 106% (active) |
| CC1CCN(CCCNC(=O)c2cn(C)c3ccc(S(=O)(=O)N4CCCC4)cc3c2=O)CC1 | -3% (inactive) |
| O=c1/c(=C\c2ccc(-c3cccc(Br)c3)o2)sc2nc3ccccc3n12 | 1.3% (inactive) |
| O=C(O)c1cccc(NC2=C(Cl)C(=O)N(c3ccc(Cl)cc3)C2=O)c1 | 7.4% (inactive) |
| Cc1ccc(C)n1-c1ccc(Cl)cc1C(=O)O | 104% (active) |
| Cc1c(C)c2ccc(OCC(=O)c3ccc(-c4ccccc4)cc3)cc2oc1=O | 1.8% (inactive) |
| COc1ccc(Cn2c3nc4ccccc4nc3c3c(=O)n(Cc4ccco4)c(C)nc32)cc1 | 8.3% (inactive) |
| CC(=O)N(C)c1ccc(NC(=S)Nc2ccccc2)cc1 | 2.9% (inactive) |
| O=C(O)c1cccc(N2C(=O)c3ccc4c5c(ccc(c35)C2=O)CC4)c1 | 71.8% (active) |
| O=C1NC(=S)N/C1=C\c1ccc(-c2cccc([N+](=O)[O-])c2)o1 | 0.1% (inactive) |
| COC(=O)C(C(=O)OC)C1=C/C(=N/S(=O)(=O)c2ccc(C)cc2)c2ccccc2C1=O | 1.7% (inactive) |
| O=C1NC(=S)N(c2ccc(F)cc2)C(=O)/C1=C/c1ccc(F)cc1 | -0.1% (inactive) |
| COc1ccc(S(=O)(=O)Nc2cc(C)c(O)c(S(=O)(=O)c3ccccc3)c2)cc1 | -2.6% (inactive) |
| CCOc1ccc2nc(Nc3nc(C)c(C)c(=O)[nH]3)nc(C)c2c1 | 1.2% (inactive) |
| O=C(NCC1CCCO1)c1cc2nc(-c3ccc(F)cc3)cc(C(F)(F)F)n2n1 (stereo unspecified) | 2.8% (inactive) |
| CCOc1cc(C(=O)Nc2ccc(OCc3ccccc3)cc2)cc(OCC)c1OCC | 7% (inactive) |
| Cc1c(Cl)cccc1N=C1NC(=O)/C(=C/c2ccc(OC(C)C)cc2)S1 | 3.5% (inactive) |
| Cc1cc(C(=O)O)ccc1-n1c(C)ccc1C | 55% (active) and 10.8% (inactive) |
| Cc1cc(Cl)c2cc(C(=O)O)ccc2n1 | 3.5% (inactive) |

| Compound | inhibition |
| --- | --- |
| O=C(Cc1ccccc1)Nc1ccccc1C(=O)N1CCN(Cc2ccccc2)CC1 | 2.5% (inactive) |
| O=C1C=CC(=NS(=O)(=O)c2ccc(Cl)c([N+](=O)[O-])c2)C=C1 | 10.8% (inactive) |
| Cc1ccc2nc(-c3cccc(NC(=O)c4ccco4)c3)[nH]c2c1 | 0.4% (inactive) |
| CCOc1ccc(N(CC(=O)NCc2ccc(Cl)cc2)S(=O)(=O)c2ccc(Br)cc2)cc1 | 54.4% (active) |
| O=C(O)c1cc(-c2ccc(C=C3C(=O)c4ccccc4C3=O)o2)ccc1O | 47.2% (inactive) |
| CC(C)Cc1cc(C(=O)NCCN2CCOCC2)no1 | -10.2% (inactive) |
| CC1=CC(=O)C=C/C1=N/OC1=C(O/N=C2/C=CC(=O)C=C2C)C(=O)c2ccccc2C1=O | 66% (active) |
| COC(=O)c1c(NC(=O)c2cncc(Br)c2)sc2c1CCC2 | -14% (inactive) |
| O=C1C(=O)c2ccccc2C(Cl)=C1Cl | 23% (inactive) |
| CN1C(=O)/C(=C2\SC(=S)N(CC(=O)O)C2=O)c2ccccc21 | 2% (inactive) |
| CCC(C(=O)NC1CCCC1)N(C(=O)Cn1nnc(-c2ccc(C)o2)n1)C(C)(C)C (stereo unspecified) | -14.3% (inactive) |
| O=c1c[n+]([O-])c2ccccc2n1OCc1ccccc1 | 0% (inactive) |
| O=C1NC(=S)N/C1=C/c1cc2c(cc1Cl)OCO2 | 0.8% (inactive) |
| O=C1NN(c2ccccc2)C(=O)/C1=C/c1ccc(-c2cccc([N+](=O)[O-])c2)o1 | 6.9% (inactive) |
| O=C1c2ccccc2-c2onc3ccc(NCc4ccco4)c1c23 | -14.4% (inactive) |
| O=C1/C(=C/c2ccc(O)c(O)c2)SC(=S)N1c1ccc(O)cc1 | 8.5% (inactive) |
| N#Cc1ccc2c(c1)nc1c3cccc4cccc(c(=O)n21)c43 | 66.7% (active) |
| CCc1c(C)c2ccc(OCC(C)=O)c(C)c2oc1=O | 5.8% (inactive) |
| CC(C)(C)NC(=O)C(=O)N/N=C/c1ccc(Cl)cc1 | -3.9% (inactive) |
| CCOC(=O)c1c2c(n(C)c1CO)C(=O)C(=O)c1ccc(Br)cc1-2 | 120% (active) |
| COc1ccc(NC(=O)C2CCC(C)(C(=O)O)C2(C)C)cc1 (stereo unspecified) | -6.7% (inactive) |
| CCOc1ccc(NC(=O)CSc2nc3ccc(OC)cc3[nH]2)cc1 | -0.2% (inactive) |
| COc1ccc(O)c(CN2CCN(Cc3ccccc3[N+](=O)[O-])CC2)c1 | -3.5% (inactive) |
| Cc1ccc(C)n1-c1ccc(Cl)c(C(=O)O)c1 | 71.5% (active) |

| Compound | inhibition |
| --- | --- |
| COc1ccccc1/C=C1\SC(=S)N(NC(=O)Cc2ccccc2)C1=O | 2.2% (inactive) |
| O=C(O)c1ccc(Cl)c(-c2ccc(/C=N\Nc3ccc([N+](=O)[O-])cn3)o2)c1 | 8.7% (inactive) |
| CN(Cc1ccccc1)S(=O)(=O)c1ccc2[nH]c(=O)oc2c1 | -2.6% (inactive) |
| O=c1/c(=C/c2ccc(-c3ccc(Cl)cc3)o2)sc2nc3ccccc3n12 | -1.6% (inactive) |
| Cc1ccc(N(C)S(=O)(=O)c2ccc(Cl)cc2)cc1 | -0.1% (inactive) |
| CC(=O)Nc1ccc2c(c1)C1C=CCC1C(C(=O)O)N2 (stereo unspecified) | 3% (inactive) |
| Cc1ccc(/C(O)=C2\C(=O)C(=O)N(CCCC(=O)O)C2c2ccccc2)cc1 (stereo unspecified) | 2.5% (inactive) |
| COc1cccc(C2/C(=C(\O)c3c(C)nc4c(C)cccn34)C(=O)C(=O)N2CCCN(C)C)c1 (stereo unspecified) | -2.7% (inactive) |
| COCCn1c(SCC(=O)Nc2cccc(OC)c2)nnc1-c1ccc(Cl)cc1 | -2.5% (inactive) |
| COC(=O)c1cc(C(=O)NC2CCCCCC2)cc([N+](=O)[O-])c1 | -3.5% (inactive) |
| CC(C)CSc1nc2c(c(=O)[nH]c(=O)n2C)n1CC(O)COc1cccc2ccccc12 (stereo unspecified) | -2.5% (inactive) |
| O=[N+]([O-])c1ccc(S(=O)(=O)NCCOc2ccccc2Cl)cc1 | -1.1% (inactive) |
| O=C(O)c1cccc(N2C(=O)c3ccc(Br)cc3C2=O)c1 | 0.9% (inactive) |
| O=C(O)CCCCCN1C(=O)/C(=C\c2ccc(-c3ccc(Cl)c(Cl)c3)o2)SC1=S | 1.8% (inactive) |
| CCNc1ccc2noc3c2c1C(=O)c1ccccc1-3 | 4.2% (inactive) |
| C=C(C)Cn1c(SCC(=O)NN)nnc1-c1ccc(Br)cc1 | 2.7% (inactive) |
| COc1ccc(Cn2c(C)ccc2C)cc1 | 0.3% (inactive) |
| Cc1ccc(C)n1-c1cc(C(=O)O)ccc1O | 32.6% (inactive) |
| N#Cc1ccc(N=Cc2cccc(O)c2O)cc1 | -1.9% (inactive) |
| CC(=O)c1ccc(NC2=C(Cl)C(=O)c3ccccc3C2=O)cc1 | -8.2% (inactive) |
| Cc1ccc(S(=O)(=O)/N=C2/C=C(Sc3nnnn3-c3ccccc3)C(=O)c3ccccc32)cc1 | 27.3% (inactive) |
| CCN(CC)c1ccc(N=Cc2cccc(O)c2O)cc1 | 16.1% (inactive) |
| COc1ccc(/C=C2\SC(=O)N(CC(=O)Nc3ccc(C)cc3C)C2=O)cc1 | -0.5% (inactive) |
| O=S(=O)(NCc1ccc(F)cc1)c1ccc2ccccc2c1 | 0% (inactive) |

| Compound | inhibition |
| --- | --- |
| CCOC(=O)Cc1csc(NC(=O)CN(C)S(=O)(=O)c2cccc3cccnc23)n1 | -9.4% (inactive) |
| O=C1NC(=O)N(c2ccccc2)C(=O)/C1=C\c1cccn1-c1cccc([N+](=O)[O-])c1 | 4.5% (inactive) |
| O=C(Cn1c(O)c(N=NC(=O)c2ccc([N+](=O)[O-])cc2)c2ccccc21)Nc1ccccc1 | 0.9% (inactive) |
| COC(=O)c1cc2c([nH]c3ccccc32)c(C)n1 | -4% (inactive) |
| COc1ccc(CCCc2nnc(SCC(=O)Nc3ncc(C)s3)o2)cc1 | -9.2% (inactive) |
| O=C(NC1(O)C(=O)c2ccccc2C1=O)c1ccccc1 | 21.6% (inactive) |
| CCOC(=O)c1c(NC(=S)NCc2ccccc2)sc2c1CCC2 | 0% (inactive) |
| COc1cc(C(=O)NC(NC(=S)Nc2ccc(C(C)=O)cc2)C(Cl)(Cl)Cl)cc(OC)c1OC (stereo unspecified) | 3.5% (inactive) |
| CC(C)(C)c1ccc(OCC(=O)NC2CCS(=O)(=O)C2)cc1 (stereo unspecified) | 3% (inactive) |
| CCOc1cccc(/C=N\NC(=O)Cc2cccn2C)c1O | 2.2% (inactive) |
| Cc1ccc2oc(-c3cccc(NC(=O)COc4ccccc4[N+](=O)[O-])c3C)nc2c1 | 0.7% (inactive) |
| COc1cc2cc(=O)n(Cc3ccccc3)c(C)c2cc1OC | 70.3% (active) |
| O=C(O)c1ccccc1-c1ccc(/C=c2\sc3nc4cc(Br)cnc4n3c2=O)o1 | 52.1% (active) |
| CCCOc1ccc(C2/C(=C(/O)c3ccccc3)C(=O)C(=O)N2CCCN(C)C)cc1OC (stereo unspecified) | -0.5% (inactive) |
| O=C(O)c1cc(S(=O)(=O)O)ccc1O | -4.1% (inactive) |
| Cc1ccc(C(=O)c2nocc2C(=O)c2cccs2)cc1 | -9.8% (inactive) |
| CC(C)c1ccc(NC2=NS(=O)(=O)c3cc([N+](=O)[O-])ccc32)cc1 | 2.8% (inactive) |
| Nc1nnc(SCc2coc(-c3ccc(Cl)cc3)n2)s1 | -7.1% (inactive) |
| Cc1ccc(-c2nc(NC(=O)CSc3nnc4scc(-c5ccccc5)n34)ns2)cc1 | 12.3% (inactive) |
| Cc1cc(-c2ccccc2)nc2cc(C(=O)Nc3ccc(Cl)cc3)nn12 | 3.4% (inactive) |
| COC(=O)N(C)c1nc2ccccc2s1 | -5% (inactive) |
| O=S(=O)(O)c1cccc2c(N=Cc3cc(Cl)cc(Cl)c3O)cccc12 | 0.7% (inactive) |
| CCOC(=O)c1sc2ncn(C(CC)C(=O)OC)c(=O)c2c1C (stereo unspecified) | -9.8% (inactive) |
| CCOC(=O)c1sc2nc(SCC(=O)NCc3ccco3)n(Cc3ccccc3)c(=O)c2c1C | -3.7% (inactive) |
